Assay outcomes as filed in PubChem.
Rows were chosen to be rich in hits. Some 1.8% of all compounds tested hit in one or more screens of this group.
Mcl1-Noxa inh – Mcl-1/Noxa binding inhibitors, primary screen, biochemical, TR-FRET, 1536-well; Induced myeloid leukemia cell differentiation protein Mcl-1 (Homo sapiens), Q07820; TR-FRET Mcl-1/Noxa peptide binding, 2 h; inhibition, % at 21.7 µM; actives 1.5% (n = 220,000); AID 1022, 2008;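 active = compounds that cut the protein-peptide binding signal by more than 50% relative to plate controls in a single-dose test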;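 note: His-tagged Mcl-1 with rhodamine Noxa BH3 peptide and terbium anti-His antibody; 0% = Mcl-1 plus Noxa peptide wells and 100% = peptide-only wells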
Bim-Mcl-1 – inhibitors of Bim peptide binding to Mcl-1, primary screen, biochemical, bead-based flow cytometry, multiplex; AID 1009, 2008; Bim peptide-Mcl-1 binding; inhibition, % at 10 µM; actives 0.1% (n = 190,000); in the data active = inhibition above about 40%;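 note: 0% = no compound tracer wells and 100% = peptide blocker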
NOD2-RIPK2 inh – NOD2-RIPK2 binding disruptors in cells, primary screen, fluorescence, CHO cells, BLA complementation | Receptor-interacting serine/threonine-protein kinase 2 (Homo sapiens), O43353 | CCF4 ratio | inhibition, % at 4.98 µM | actives 0.38% (n = 360,000); in the data active = inhibition above about 21%;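 note: 0% = vehicle only and 100% = reference blocker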
TLR9-MyD88 block – inhibitors of TLR9-MyD88 association in cells, primary screen, cell-based, CHO, BLA complementation, fluorescence. CCF4 FRET ratio. actives 0.21% (n = 340,000). inhibition, % at 4.98 µM. Toll-like receptor 9 (Homo sapiens) + Myeloid differentiation primary response protein …;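 active = inhibition above the mean over all tested compounds plus 3 SD, cut at about 21% in these data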;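 note: 0% = DMSO only wells and 100% = clavulanate BLA inhibitor control wells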
Mcl1-Bid inh – Mcl-1/Bid binding inhibitors, primary screen, biochemical, TR-FRET, 1536-well | Induced myeloid leukemia cell differentiation protein Mcl-1 (Homo sapiens), Q07820 | TR-FRET Mcl-1/Bid-Dy647 peptide binding | inhibition, % at 21.7 µM | actives 0.97% (n = 220,000) | AID 1021, 2008;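 active = compounds that cut the binding signal by more than half at the single screening dose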;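 note: His-tagged Mcl-1 with europium anti-His antibody binding Bid BH3 peptide; 0% = Mcl-1 plus peptide wells and 100% = peptide-only wells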
TLR4-MyD88 BLA – inhibitors of TLR4-MyD88 association in cells, primary screen, cell-based, HeLa CL3-4, BLA complementation, FRET ratio. Toll-like receptor 4 (Homo sapiens) + Myeloid differentiation primary response protein …. AID 861, 2007. HeLa CL3-4 TLR4/MyD88 BLA complementation. inhibition, % at 8.4 µM. actives 0.18% (n = 200,000); in the data active = inhibition above about 25%;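 note: 0% = vehicle and 100% = reference inhibitor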
Target sequence (O00206 whole entry, looked up): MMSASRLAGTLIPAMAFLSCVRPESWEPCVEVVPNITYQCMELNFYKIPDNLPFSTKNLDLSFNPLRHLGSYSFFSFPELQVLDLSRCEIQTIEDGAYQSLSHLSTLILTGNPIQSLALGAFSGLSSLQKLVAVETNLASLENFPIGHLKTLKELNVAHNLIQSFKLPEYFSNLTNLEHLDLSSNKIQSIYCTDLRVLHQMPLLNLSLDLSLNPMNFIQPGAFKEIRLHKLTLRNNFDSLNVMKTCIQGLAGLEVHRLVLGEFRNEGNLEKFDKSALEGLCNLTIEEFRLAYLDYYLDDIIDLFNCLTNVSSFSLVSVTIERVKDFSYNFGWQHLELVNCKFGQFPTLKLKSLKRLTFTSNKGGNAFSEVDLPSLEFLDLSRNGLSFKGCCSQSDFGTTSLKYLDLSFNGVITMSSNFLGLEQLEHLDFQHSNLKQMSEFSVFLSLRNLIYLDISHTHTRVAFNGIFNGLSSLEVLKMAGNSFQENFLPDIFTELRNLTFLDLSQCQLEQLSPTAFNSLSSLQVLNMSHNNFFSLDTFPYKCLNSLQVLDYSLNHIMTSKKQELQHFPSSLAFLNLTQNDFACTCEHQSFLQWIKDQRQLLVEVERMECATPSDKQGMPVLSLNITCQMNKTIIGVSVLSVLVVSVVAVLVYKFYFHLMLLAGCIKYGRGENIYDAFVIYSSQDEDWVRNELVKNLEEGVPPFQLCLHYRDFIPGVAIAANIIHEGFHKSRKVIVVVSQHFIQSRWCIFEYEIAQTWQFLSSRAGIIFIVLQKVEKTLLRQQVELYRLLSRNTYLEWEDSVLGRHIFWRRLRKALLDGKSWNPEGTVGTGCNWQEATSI
Target sequence (Q99836 whole entry, looked up): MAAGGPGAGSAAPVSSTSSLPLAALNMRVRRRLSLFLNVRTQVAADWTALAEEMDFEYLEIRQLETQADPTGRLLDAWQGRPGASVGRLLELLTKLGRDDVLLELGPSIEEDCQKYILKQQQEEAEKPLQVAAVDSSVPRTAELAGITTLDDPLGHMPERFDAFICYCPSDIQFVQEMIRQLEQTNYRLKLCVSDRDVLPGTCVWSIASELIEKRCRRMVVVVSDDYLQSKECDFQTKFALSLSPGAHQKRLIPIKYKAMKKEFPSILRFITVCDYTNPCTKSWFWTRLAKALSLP
An asterisk follows results filed as active.

What do the screens show for `Cc1[nH]c(=O)[nH]c(=O)c1NC(=O)c1sc2nc3c(C)cccc3cc2c1N`?
Mcl1-Noxa inh: 36; Bim-Mcl-1: -5; NOD2-RIPK2 inh: -9; TLR9-MyD88 block: -2; Mcl1-Bid inh: -59; TLR4-MyD88 BLA: -4

How did Cc1cc(/C=N/n2c(COc3ccccc3C)nc3ccccc3c2=O)c(O)c([N+](=O)[O-])c1 do in these assays?
Mcl1-Noxa inh: 81*; Bim-Mcl-1: -1; NOD2-RIPK2 inh: -11; TLR9-MyD88 block: 5; Mcl1-Bid inh: -2; TLR4-MyD88 BLA: -3

Results for O=[N+]([O-])c1ccc(-c2c[nH]c(=S)[nH]2)cc1 ?
Mcl1-Noxa inh: 95*; NOD2-RIPK2 inh: -12; TLR9-MyD88 block: 2; Mcl1-Bid inh: -36

How did COc1ccccc1OCCOc1ccc(/C=C2/C(=N)N3OC(C)=CC3=NC2=O)cc1OC do in these assays?
Mcl1-Noxa inh: -22; Bim-Mcl-1: 0; NOD2-RIPK2 inh: 6; TLR9-MyD88 block: -1; Mcl1-Bid inh: 84*; TLR4-MyD88 BLA: -4

Results for Cc1cc(NC(=O)CSc2ccc3ccccc3c2)no1 ?
Mcl1-Noxa inh: 53*; Bim-Mcl-1: 0; NOD2-RIPK2 inh: -3; TLR9-MyD88 block: 1; Mcl1-Bid inh: 30; TLR4-MyD88 BLA: -5

Results for CC(C)(C)c1ccc(CC(=O)N2CCC2(C)C(=O)NS(=O)(=O)c2ccccc2)cc1 (stereo not drawn) ?
NOD2-RIPK2 inh: 6

Results for Cc1ccc(-c2c3c([nH]c(=S)c2C#N)CCCC3)o1 ?
Mcl1-Noxa inh: 74*; Bim-Mcl-1: 2; NOD2-RIPK2 inh: 7; TLR9-MyD88 block: -9; Mcl1-Bid inh: -26; TLR4-MyD88 BLA: 9

How did CCN(CC)c1ccc2cc(-c3nnc(-c4ccc(Br)cc4)o3)c(=O)oc2c1 do in these assays?
TLR4-MyD88 BLA: 11

Results for O=C(c1ccccc1)N(Cc1cccc(Br)c1)C1CCS(=O)(=O)C1 (stereo not drawn) ?
NOD2-RIPK2 inh: -10; TLR9-MyD88 block: 0

How did COc1ccccc1NC(=O)C(=O)N/N=C/c1ccc([N+](=O)[O-])s1 do in these assays?
Mcl1-Noxa inh: 93*; Bim-Mcl-1: 4; NOD2-RIPK2 inh: -4; TLR9-MyD88 block: 1; Mcl1-Bid inh: 93*; TLR4-MyD88 BLA: -13

How did COC(=O)C1=C(C)N(C)C(=O)/C1=C\c1ccco1 do in these assays?
Mcl1-Noxa inh: 8; Bim-Mcl-1: -2; NOD2-RIPK2 inh: -10; TLR9-MyD88 block: -3; Mcl1-Bid inh: -39; TLR4-MyD88 BLA: 6

Results for NC(=O)c1cc(N2C(=O)C=CC2=O)ccc1Cl ?
Mcl1-Noxa inh: 68*; Bim-Mcl-1: 0; NOD2-RIPK2 inh: 4; TLR9-MyD88 block: -5; Mcl1-Bid inh: -54; TLR4-MyD88 BLA: -13

Results for CC(=O)OCCn1c(C)[n+](CCOC(C)=O)c2cc(Cl)c(Cl)cc21 ?
Mcl1-Noxa inh: 22; Bim-Mcl-1: -5; NOD2-RIPK2 inh: -8; TLR9-MyD88 block: 3; Mcl1-Bid inh: 3; TLR4-MyD88 BLA: -4

How did CCCCCCCCCCCCCCCC[N+](C)(C)Cc1ccc(F)cc1 do in these assays?
NOD2-RIPK2 inh: -9; TLR9-MyD88 block: 1

How did CCOC(=O)c1c(C)c(C(=O)Nc2ccc(N(C)C)cc2)c(C)n1CC do in these assays?
Mcl1-Noxa inh: 56*; Bim-Mcl-1: 3; NOD2-RIPK2 inh: -16; TLR9-MyD88 block: 4; Mcl1-Bid inh: -12; TLR4-MyD88 BLA: -5

How did CC1=C(C#N)C(=O)N(C2CCS(=O)(=O)C2)C(=O)/C1=C\c1ccco1 (stereo not drawn) do in these assays?
Mcl1-Noxa inh: 110*; Mcl1-Bid inh: 60*

Results for CCOC(=O)c1c(S(=O)(=O)N(C)C2CCCCC2)c(C)n(C)c1C ?
NOD2-RIPK2 inh: 0; TLR9-MyD88 block: 3

How did COc1ccc(-c2nnn(CC(=O)N(CCO)C(C(=O)NC3CCCC3)c3ccncc3)n2)cc1 (stereo not drawn) do in these assays?
Mcl1-Noxa inh: -10; Bim-Mcl-1: -2; NOD2-RIPK2 inh: -3; Mcl1-Bid inh: -21; TLR4-MyD88 BLA: -6

How did CCN(CC)C(=O)CSc1nc(-c2cccs2)cc(-c2cccs2)c1C#N do in these assays?
Mcl1-Noxa inh: 5; Bim-Mcl-1: -7; NOD2-RIPK2 inh: -7; TLR9-MyD88 block: -7; Mcl1-Bid inh: -4; TLR4-MyD88 BLA: 14

How did O=c1c(C(c2ccc(O)cc2)c2c(O)nc3n(c2=O)CCS3)c(O)nc2n1CCS2 do in these assays?
Mcl1-Noxa inh: 60*; Bim-Mcl-1: 0; NOD2-RIPK2 inh: -4; TLR9-MyD88 block: -6; Mcl1-Bid inh: -9; TLR4-MyD88 BLA: -9

What do the screens show for `O=C(Nc1ccc(N2CCOCC2)cc1)Nc1ccc2nsnc2c1`?
Mcl1-Noxa inh: 61*; Bim-Mcl-1: 4; NOD2-RIPK2 inh: -10; TLR9-MyD88 block: -3; Mcl1-Bid inh: -50; TLR4-MyD88 BLA: 1

How did COc1ccc(/C=C/C(=O)Nc2c(C(=O)O)[nH]c3ccccc23)cc1OC do in these assays?
Mcl1-Noxa inh: 20; NOD2-RIPK2 inh: -20; TLR9-MyD88 block: -6; Mcl1-Bid inh: -4

Results for COc1ccc(NC(=O)/C(Cl)=C(/Cl)S(=O)(=O)Cc2ccc(C)cc2)cn1 ?
Mcl1-Noxa inh: 9; Bim-Mcl-1: -3; NOD2-RIPK2 inh: 75*; TLR9-MyD88 block: 27*; Mcl1-Bid inh: 10; TLR4-MyD88 BLA: 6

Results for NC(=O)CSc1ncc(-c2ccc([N+](=O)[O-])cc2)[nH]1 ?
Mcl1-Noxa inh: 21; Bim-Mcl-1: -2; NOD2-RIPK2 inh: 3; TLR9-MyD88 block: 0; Mcl1-Bid inh: -25; TLR4-MyD88 BLA: -2

Results for COc1ccc(NC(=O)COc2ncnc3ccccc23)cc1S(=O)(=O)N1CCOCC1 ?
Mcl1-Noxa inh: -11; Bim-Mcl-1: 41*; NOD2-RIPK2 inh: -4; TLR9-MyD88 block: 5; Mcl1-Bid inh: -18; TLR4-MyD88 BLA: 7

How did O=C(C=Cc1ccco1)c1ccc([N+](=O)[O-])cc1 do in these assays?
NOD2-RIPK2 inh: -4; TLR9-MyD88 block: 2

What do the screens show for `Cc1ccc2c(c1)c(C)c(C)n2CC(O)Cn1nc(C)c(Br)c1C` (stereo not drawn)?
Mcl1-Noxa inh: 14; Bim-Mcl-1: 58*; NOD2-RIPK2 inh: 9; TLR9-MyD88 block: -5; Mcl1-Bid inh: -17; TLR4-MyD88 BLA: -3

Results for CC(=O)Nc1ccc(-n2cc(-c3ccccc3)[nH]c2=S)cc1 ?
Mcl1-Noxa inh: 53*; Bim-Mcl-1: -7; NOD2-RIPK2 inh: 0; TLR9-MyD88 block: 0; Mcl1-Bid inh: -31; TLR4-MyD88 BLA: 2
